A selection: hits, their analogues and other compounds. The true share with any hit is near 4.2%.
PLK1 PBD inh: inhibitors of human PLK1 polo-box domain binding; Plk1 PBD binding of FITC phosphopeptide, fluorescence polarization; Potency, µM, for inactives: max response, negative = inhibition, hits mostly inhibitors; AID 720504; hit rate 2.8% among 360,000; also: potency is read from the fitted curve at half-maximal effect; series mostly up to about 57 µM; % is scaled to controls: 0 for no effect and ±100 for the full control effect; nearly all actives have a fitted effect of over 65% in size
Sfp inh: blocks B. subtilis Sfp PPTase activity; AID 1490; hit rate 3.5% among 310,000; Biochemical Sfp PPTase activity, qHTS; Q9F4F7; Potency, µM, for the others: largest response in the series, negative = inhibition, most hits filed as inhibitors;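 also: the enzyme is Sfp with the accession as filed and its product quenches rhodamine fluorescence; potency is read from the fitted curve at half-maximal effect; 0% = enzyme reaction without inhibitor and -100% = no enzyme wells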
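Buffer: 50 mM Hepes-Na pH 7.6, 10 mM MgCl2, 0.01% Nonidet P-40, 0.01% BSA. Enzyme 15 nM, pre-exposed to compound 15 min; substrates then added and fluorescence change tracked over 30 min.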
ALOX12 inh: ALOX12 (human) lipoxygenase inhibition. purified 12hLO, xylenol orange hydroperoxide absorbance. hit rate 1.1% among 580,000. P18054. Potency, µM (highest dose often 108 µM), for inactives: at the highest dose activity change, negative = inhibition, actives largely listed as inhibitors; also: potency is read from the fitted curve at half-maximal effect; % is scaled to controls: 0 for no effect and ±100 for the full control effect
Target sequence (P18054 whole entry, looked up): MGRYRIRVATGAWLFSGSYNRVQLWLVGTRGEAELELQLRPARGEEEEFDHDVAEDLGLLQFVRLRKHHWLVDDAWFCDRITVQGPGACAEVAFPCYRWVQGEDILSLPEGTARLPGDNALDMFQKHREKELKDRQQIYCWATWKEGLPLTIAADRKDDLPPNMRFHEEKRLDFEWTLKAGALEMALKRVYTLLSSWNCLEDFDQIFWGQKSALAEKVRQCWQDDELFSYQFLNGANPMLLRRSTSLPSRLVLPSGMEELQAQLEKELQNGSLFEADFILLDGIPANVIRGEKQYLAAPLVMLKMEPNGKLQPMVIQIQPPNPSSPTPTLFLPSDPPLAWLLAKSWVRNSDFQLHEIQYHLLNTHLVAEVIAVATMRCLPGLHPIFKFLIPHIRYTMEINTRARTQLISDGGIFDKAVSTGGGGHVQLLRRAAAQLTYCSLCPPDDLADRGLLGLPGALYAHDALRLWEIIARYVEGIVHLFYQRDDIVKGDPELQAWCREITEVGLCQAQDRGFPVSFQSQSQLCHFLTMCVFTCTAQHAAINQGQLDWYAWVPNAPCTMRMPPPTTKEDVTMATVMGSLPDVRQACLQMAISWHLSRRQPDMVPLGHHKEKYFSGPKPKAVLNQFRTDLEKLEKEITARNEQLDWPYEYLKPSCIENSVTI
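Purified human 12hLO (150 nM final) in 25 mM Hepes, 0.01% Triton X-100, pH 7.0 was preincubated 15 min at room temperature with compound. Then 40 uM arachidonic acid was added, 30 min. Hydroperoxide was read by Fe-XO absorbance ratio 573/405 nm.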
VDR inh: blocks the human vitamin D receptor; P11473; Potency, µM, without a hit: max response, negative = inhibition, hits mostly inhibitors; hit rate 0.93% among 400,000; VDR-SRC2-3 peptide fluorescence polarization, 2 h; also: potency is read from the fitted curve at half-maximal effect; % is scaled to controls: 0 for no effect and ±100 for the full control effect
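Reagent solutions, kept cold and dark, are dispensed first; compounds are then pinned in at 23 nl, plates briefly spun, and incubated 2 h at ambient temperature. Inhibition of VDR–SRC2-3 peptide binding is read by fluorescence polarization.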
Sfp inh conf: confirmation of Bacillus subtilis Sfp PPTase inhibitors. hit rate 79% among 380. Potency, µM (top dose mostly 114 µM), for inactives: top-dose activity change, negative = inhibition, hits mostly inhibitors. AID 2701. Sfp PPTase enzymatic assay, qHTS titration. shares compounds with Sfp inh;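 also: potency is read from the fitted curve at half-maximal effect; plate controls were uninhibited Sfp reaction for no effect and no enzyme control for full effect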
Sfp PPTase gel: Inhibits B. subtilis Sfp phosphopantetheinylation | shares compounds with Sfp inh | purified Sfp, gel-based phosphopantetheinylation read-out | Potency, µM, hits mostly inhibitors | hit rate 20% among 210 | AID 2707;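 active = potency below 100 µM; inconclusive = dose-dependent response but potency above 100 µM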;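 also: band intensities scaled against SCH202676 control wells before curve fitting; potency is an IC50 for inhibitors of Sfp transfer activity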
VDR confirm: inhibits human vitamin D receptor, primary hit validation; shares compounds with VDR inh; VDR-coactivator inhibition assay, qHTS confirmation; Potency, µM, most hits filed as inhibitors; hit rate 89% among 840; AID 602199; also: potency is read from the fitted curve at half-maximal effect
VDR FP fluor: blocks human VDR-coactivator binding in fluorescein assay; shares compounds with VDR inh; VDR-coactivator binding, fluorescein fluorescence polarization; Potency, µM (top dose mostly 57.1 µM), inactives show top-dose activity change, negative = inhibition, actives largely listed as inhibitors; hit rate 48% among 840; AID 602200; also: potency is read from the fitted curve at half-maximal effect
VDR bla: confirmation of human vitamin D receptor inhibitors in reporter cells | AID 602202 | VDR beta-lactamase reporter cells, FRET ratio; cells co-treated with VDR agonist LG190178 | Potency, µM (titrated, usually from 46.1 µM), for inactives: at the top dose activity change, negative = inhibition, actives largely listed as inhibitors | hit rate 23% among 840 | shares compounds with VDR inh; also: potency is read from the fitted curve at half-maximal effect; % is scaled to controls: 0 for no effect and ±100 for the full control effect
VDR viability: cytotoxic in counter-screen for VDR inhibitors; AID 602204; shares compounds with VDR inh; cytotoxicity counter-screen, cell viability, qHTS; Potency, µM (top dose mostly 48.3 µM), without a hit: at the highest dose activity change, negative = cytotoxicity, actives largely listed as cytotoxic; hit rate 18% among 840;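 also: potency is read from the fitted curve at half-maximal effect; plate controls were DMSO for no effect and high-concentration cycloheximide for full effect; nearly all actives have a fitted effect of over 75% in size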
* hit, by the source's call; i = inactive; ? = inconclusive; . = not tested or not shown; ! = repeats disagree; [ ] = another dose, or the depositor's remark. Unless noted, calls follow the shape of the dose curve; as a rule, active = well fitted curve in the direction sought with a large enough effect; inconclusive = small, poorly fitted or top-dose-only effect, or another doubt; inactive = no such curve, though single readings can be large; an effect the other way counts as inactive or inconclusive.

SMILES | PLK1 PBD inh | Sfp inh | ALOX12 inh | VDR inh | Sfp inh conf | others
COC(=O)C(CC(=O)c1ccc(Br)cc1)n1ccnc1 (stereo not given) | . | 1.58µM* | . | . | 8.35µM*
Oc1ccc(NCc2ccccc2OCc2ccccc2)cc1 | -0.5% | 25.1µM* | 11.2µM*! | 50.1µM* | 10.5µM* | Sfp PPTase gel=?;VDR confirm=14.1*;VDR FP fluor=14.1µM*;VDR bla=6.5%;VDR viability=?
C1=C(c2ccccc2)CCN(c2nc3ccccc3n3cnnc23)C1 | -24.1% | 28.2µM* | ? | -29.6% | 37.3µM*
CCOc1cc(NC(=S)NCC2CCCO2)c(OCC)cc1NC(=O)c1ccccc1C (stereo not given) | -0.5% | 23.2% | -31.7% | -5.4% | .
O=C(NCCC1=CCCCC1)c1cccnc1N1CC2CC(C1)[C@H]1CCCC(=O)N1C2 (stereo not given in full) | . | . | 7.7% | . | .
N[C@@H](Cc1ccccc1)c1nnc2sc(SCc3ccccc3)nn12 | -18.8% | 44.7µM* | ? | 3.5% | 66.3µM*
O=C1/C(=C/c2cccnc2)SC(=S)N1C1CCS(=O)(=O)C1 (stereo not given) | -16.3% | ? | 18.7% | -21.1% | .
COc1ccc(C(=O)N2CCC(Oc3ccccc3)C2)cn1 (stereo not given) | . | . | 43.5% | . | .
O=C(CSc1nnnn1C1CCCCC1)Nc1nc2c(s1)CCCC2 | -7.9% | -20.5% | -16.0% | -9.4% | .
Cc1sc(NC(=O)c2ccccc2)c(C(=O)c2ccccc2)c1C | 6.7µM* | 12.6µM* | ? | 56.2µM* | 13.2µM* | VDR confirm=18.9*;VDR FP fluor=8.91µM*;VDR bla=23.2%;VDR viability=19.7%
NC(=O)N1c2ccccc2CC(=O)c2ccccc21 | -18.5% | 35.5µM*! | -13.9% | 50.1µM*! | 46.9µM* | Sfp PPTase gel=i
Cc1sc2c(c1C)C(=O)NC(c1ccccc1F)N2 (stereo not given) | 2.12µM* | 7.94µM* | ? | 31.6µM* | 7.44µM* | Sfp PPTase gel=i;VDR confirm=6.7*;VDR FP fluor=?;VDR bla=9.4%;VDR viability=2.1%
O=C(CSc1nc2ccc(S(=O)(=O)N3CCOCC3)cc2[nH]1)N1CCOCC1 | 2.24µM* | 6.31µM* | ? | 22.4µM* | 3.73µM* | VDR confirm=3.77*;VDR FP fluor=?;VDR bla=9.4%;VDR viability=13.8%
CCN(CC)C1=CC(=O)OC12CCCCC2 | 10.6µM* | 35.5µM* | 0.0% | 0.8% | ?
CCC(C)(C)n1nnnc1C(c1ccc(O)c(OC)c1)N1CCc2ccccc2C1 (stereo not given) | 26.7µM* | 3.55µM* | ? | ? | 5.91µM* | VDR confirm=11.2*;VDR FP fluor=28.2µM*;VDR bla=-2.0%;VDR viability=-6.7%
COc1cccc(/C=C/C(=O)c2ccc(C)c(C)c2)c1OC | . | . | 17.3% | . | .
CSc1cc(C(=O)O)ccn1 | . | . | -5.1% | . | .
Cc1ccc(-n2c(SCC(=O)N3CCCc4ccccc43)nc3c([nH]c4ccccc43)c2=O)cc1 | . | . | -22.3% | -1.4% | .
Cn1ccnc1C(O)c1cc(C(C)(C)C)c(O)c(C(C)(C)C)c1 (stereo not given) | -27.3% | 44.7µM* | ? | -6.3% | 46.9µM*
O=C1N=C(N2CCOCC2)SC1=Cc1ccco1 | -7.8% | . | ? | -11.5% | .
CCOC(=O)c1c(N2C(=O)CC(Sc3ccccc3C(=O)O)C2=O)sc2c1CCCC2 (stereo not given) | 0.0% | 3.55µM* | 15.8µM* | -6.6% | 41.8µM*
O=S1(=O)N=C2CCCCCN2C(c2ccc(F)cc2)N1 (stereo not given) | 1.1% | -2.3% | 0.0% | 0.5% | .
C=CC1=C(C(=O)O)N2C(=O)[C@@H](NC(=O)/C(=N\O)c3csc(N)n3)[C@H]2SC1 (stereo in doubt) | -20.5% | . | -0.6% | -4.1% | .
Cc1cc(NC(=O)CN2C(=O)CC(c3ccco3)Sc3ccccc32)no1 (stereo not given) | -15.5% | 2.51µM* | . | -17.2% | 14.8µM* | Sfp PPTase gel=i
COCCN(C(=O)Cc1ccc(OC)c(OC)c1)c1nc(-c2cc(OC)ccc2OC)cs1 | 1.3% | 1.5% | 15.0% | -3.4% | .
SMILES | PLK1 PBD inh | Sfp inh | ALOX12 inh | VDR inh | Sfp inh conf | others
O=C(NCc1ccccc1)c1cnc2ccccc2n1 | . | . | 2.1% | . | .
COc1ccc(OC)c(Nc2nc(=O)c3cccnc3s2)c1 | 6.7µM* | 2.82µM* | . | 44.7µM* | 18.7µM*
CC1=NNC(=O)/C1=C\c1cn(-c2ccccc2)nc1-c1ccccc1 | 5.97µM* | 3.55µM* | ? | ? | 41.8µM* | Sfp PPTase gel=18.5µM*;VDR confirm=3.16*;VDR FP fluor=3.16µM*;VDR bla=23.1µM*;VDR viability=18.9µM*
C[n+]1nc(Nc2ccccc2)sc1-c1ccc(C(=O)O)cc1 | . | 9.5% | . | . | .
CSc1ncc(Cl)c(C(=O)Nc2ccc(S(=O)(=O)Nc3nccc(C)n3)cc2)n1 | -2.8% | 12.4% | 86.1% | -14.0% | .
CCN(CC)c1ccc(NC(=O)c2ccccc2)cc1S(=O)(=O)Nc1ccccc1OC | 1.89µM* | 3.16µM* | ? | ? | 6.63µM* | VDR confirm=3.16*;VDR FP fluor=3.16µM*;VDR bla=1.0%;VDR viability=-11.2%
Cc1ccccc1NC(=O)CSCC(=O)Nc1ccccc1C | -1.8% | 2.3% | -24.0% | 9.5% | .
O=C(NCCc1ccccc1)N1CCC(Oc2ncccc2C(=O)N2CCOCC2)C1 (stereo not given) | . | . | 6.0% | . | .
Cc1ccc(C2=NN=C(NC(=O)CSc3nncn3C)SC2)cc1 | 2.99µM* | 8.91µM* | ? | 3.16µM* | 26.4µM* | VDR confirm=1.12*;VDR FP fluor=?;VDR bla=4.2%;VDR viability=?
O=C(Nc1ccccn1)c1sc2cc([N+](=O)[O-])ccc2c1Cl | 2.67µM* | 6.31µM* | ? | 31.6µM* | 3.73µM* | VDR confirm=3.36*;VDR FP fluor=?;VDR bla=4.9%;VDR viability=-24.1%
COc1ccc(-c2csc(NC(=S)NC(=O)/C=C/c3ccco3)n2)cc1OC | -7.7% | -12.9% | -17.2% | -7.5% | .
O=[N+]([O-])c1ccc(N=Nc2ccc(O)cc2O)cc1 | -3.5% | -9.6% | ? | 14.8% | .
COC(=O)c1c(NC(=O)c2ccc(C)o2)sc2c1CCCCC2 | -24.2% | 14.1µM* | -18.3% | -26.8% | 37.3µM* | Sfp PPTase gel=i
NC(=O)C[n+]1cccc2ccccc21 | -15.7% | -7.3% | ? | -0.9% | .
COCCNC(=O)c1ccc2c(c1)N(C)C(CC(=O)NCC(F)(F)F)CO2 (stereo not given) | . | . | 42.4% | . | .
